Data from PubChem BioAssay (NCATS).
Records with an inconclusive call do not appear. Unmarked numbers belong to inactive results. Calls follow the shape of the dose curve; as a rule, active = well fitted curve in the direction sought with a large enough effect; inconclusive = small, poorly fitted or top-dose-only effect, or another doubt; inactive = no such curve, though single readings can be large; an effect the other way counts as inactive or inconclusive.

Biological target: Aldehyde dehydrogenase, mitochondrial (Homo sapiens) (UniProt P05091)
Assay: qHTS for Inhibitors of the Aldehyde Dehydrogenase Family (ALDH2) Primary screen (AID 2061308);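 also: plate controls were vehicle for no effect and reference inhibitor for full effect; nearly all actives have a fitted effect of over 55% in size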
Conditions: ALDH2 enzyme inhibition qHTS, 1536-well; series mostly up to 56 µM; activity change, negative = inhibition: at the top concentration

First: N#Cc1nc(Nc2ccc(-c3ccccc3)cc2)nc(NC2CCCC2)n1
Second: N#Cc1nc(-c2cccc3ccccc23)oc1NC1COC1
The “activity change, negative = inhibition” value of the first is lower: -2.95% for the first, 5.61% for the second.

Going from `Cc1ccc(-c2ccc(=O)n(CC(=O)NCCc3ccccn3)n2)cc1` to `Cc1ccc(-c2nccc(=O)n2C(C)C(=O)NCCc2ccccc2)cc1` (stereo not given), the “activity change, negative = inhibition” value falls from 5.42% to 0.163%.

Going from `O=c1c2ccccc2nc2sc(Nc3ccc4c(c3)CNC4)nn12` to `Cc1ccsc1C1N=C(Nc2nc3ccccc3o2)NC2=C1C(=O)CCC2` (stereo not given), the “activity change, negative = inhibition” value falls from 10.8% to -23.4%.

Compared with `CCNC(=O)c1ccc(-c2ccc3ncnc(NCc4nccs4)c3c2)o1`, `Cc1csc(CNc2ncnc3ccc(-c4ccc5c(c4)OCO5)cc23)n1` is lower in “activity change, negative = inhibition” value: -0.933% for the first, -14.9% for the second.

Compared with `CC1(C)CC(=O)C2=C(C1)NC(Nc1nc3ccccc3o1)=NC21CCCCC1`, `CC(C)N1CCc2c(sc(NC(=O)C3CCCC3)c2-c2nc3ccccc3s2)C1` is lower in “activity change, negative = inhibition” value: 12.8% for the first, -7% for the second.

Compared with `CC(=O)CC(=O)Nc1ccc(Cl)c(C(F)(F)F)c1`, `O=C(Cc1nnc(CNC(=O)c2ccccc2)o1)Nc1cc(C(F)(F)F)ccc1Cl` is higher in “activity change, negative = inhibition” value: -1.1% for the first, 2.45% for the second.

Going from `CCCCNC(=O)c1ccc2c(c1)ncn2-c1cccc(C)c1` to `Cc1ccc(OCCn2c(CCNC(=O)N3CCCCC3)nc3ccccc32)cc1`, the “activity change, negative = inhibition” value falls from 5.47% to 4.87%.

First: Cn1nnnc1Sc1ncnc2scc(-c3cccc(S(C)(=O)=O)c3)c12
Second: COc1cccc(CNc2ccc(S(=O)(=O)Nc3cc(C)on3)cc2)c1O
The “activity change, negative = inhibition” value of the first is higher: 9.69% for the first, 1.09% for the second.

Going from `COc1cc(F)c(F)c(Nc2ccc(I)cc2F)c1NS(=O)(=O)C1(CC(O)CO)CC1` (stereo not given) to `O=S(=O)(NCCCNS(=O)(=O)c1c(F)cccc1F)c1ccc2c(c1)OCCO2`, the “activity change, negative = inhibition” value rises from 3% to 5.64%.

Compared with `Cc1cn([C@H]2C[C@H](N[S+](=O)([O-])Cc3cccc([N+](=O)[O-])c3)[C@@H](CO)O2)c(=O)[nH]c1=O`, `CCOc1ccc(C(=O)Nc2ccc(-c3nc4ccccc4[nH]3)cc2)cc1[N+](=O)[O-]` is lower in “activity change, negative = inhibition” value: 14.1% for the first, -2.81% for the second.

Compared with `O=C(NCc1ccc(Cl)c(Cl)c1)Nc1nnc(-c2ccncc2)s1`, `O=C(Nc1ccc2c(c1)OCCO2)Nc1nnc(-c2ccncc2)s1` is lower in “activity change, negative = inhibition” value: 10.1% for the first, 5.75% for the second.

Compared with `N#Cc1ccccc1S(=O)(=O)N1CCN(S(=O)(=O)c2ccc3c(c2)OCCO3)CC1`, `Cc1ccc(S(=O)(=O)NCC(=O)Nc2nc(-c3ccccc3)cs2)cc1` is lower in “activity change, negative = inhibition” value: 19.2% for the first, 7.7% for the second.

First: Cc1nc(C(C)N(C)c2ncnc3ccc(-c4ccc5c(c4)OCO5)cc23)cs1 (stereo not given)
Second: Cn1ccc2cc(-c3ccc4ncnc(NCc5cccnc5)c4c3)ccc21
The “activity change, negative = inhibition” value of the first is lower: 1.57% for the first, 10.7% for the second.

Going from `CCCn1c(-c2ccc(F)cc2)nc2c(NCCN(C)C)nc(C)nc21` to `COCCNc1nc(C)nc2c1nc(-c1ccccc1)n2C1CCN(Cc2ccccc2)C1` (stereo not given), the “activity change, negative = inhibition” value falls from 12.2% to 2.42%.

First: O=C(Nc1nc(-c2ccccc2)cs1)c1ccccc1
Second: O=C(Nc1ccc2ccccc2c1)Nc1nnc(-c2ccc(Cl)cc2)s1
The “activity change, negative = inhibition” value of the first is lower: 2.12% for the first, 3.15% for the second.

First: Cc1cc(C)nc(NC(=S)N2CCN(c3ccc(NS(C)(=O)=O)nn3)CC2)c1
Second: COc1cccc(NC(=S)N2CCN(c3cc(C(F)(F)F)cc(C(F)(F)F)c3)CC2)n1
The “activity change, negative = inhibition” value of the first is higher: 17% for the first, 12.6% for the second.

First: COc1cccc(C2c3c(ncn(-c4ccc(-c5ccccc5)cc4)c3=N)Oc3ccc4ccccc4c32)c1 (stereo not given)
Second: FC(F)(F)c1ccc(-c2nc(NCc3ccc(-c4cccnc4)cc3)c3ccccc3n2)cc1
The “activity change, negative = inhibition” value of the first is higher: 4.33% for the first, -3.93% for the second.

First: C=C1C(=O)O[C@@H]2[C@H]1CC[C@H](C)[C@]1(CCC(=O)O1)C2(C)O (stereo not given in full)
Second: CCNC(=O)C1CCC(C(=O)Nc2ccc([S+](=O)([O-])Nc3nccs3)cc2)CC1 (stereo not given)
The “activity change, negative = inhibition” value of the first is lower: -3.1% for the first, 5.57% for the second.

Compared with `Oc1ccc(-c2ccccc2F)c2cccnc12`, `OCC#CCSc1nnc(-c2cccc3ccccc23)o1` is lower in “activity change, negative = inhibition” value: -7.21% for the first, -13.4% for the second.

First: O=C(NNc1nc2cc(F)ccc2n2cccc12)c1cnccn1
Second: Brc1sc2c(c1-c1nc3ccccc3s1)CCNC2
The “activity change, negative = inhibition” value of the first is lower: 2.97% for the first, 7.13% for the second.

Biological target: Retinaldehyde dehydrogenase 3 (Homo sapiens) (UniProt P47895)
Assay: qHTS for Inhibitors of the Aldehyde Dehydrogenase Family (ALDH1A3) Primary screen (AID 2061315);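 also: plate controls were DMSO vehicle for no effect and reference inhibitor for full effect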
Conditions: ALDH inhibition qHTS; series mostly up to 56 µM; activity change, negative = inhibition: at the top concentration

Compared with `N#Cc1nc(Nc2ccc(-c3ccccc3)cc2)nc(NC2CCCC2)n1`, `N#Cc1nc(-c2cccc3ccccc23)oc1NC1COC1` is lower in “activity change, negative = inhibition” value: 12.5% for the first, 4.1% for the second.

Compared with `Cc1ccc(-c2ccc(=O)n(CC(=O)NCCc3ccccn3)n2)cc1`, `Cc1ccc(-c2nccc(=O)n2C(C)C(=O)NCCc2ccccc2)cc1` (stereo not given) is higher in “activity change, negative = inhibition” value: -10.8% for the first, -2.55% for the second.

Going from `O=c1c2ccccc2nc2sc(Nc3ccc4c(c3)CNC4)nn12` to `Cc1ccsc1C1N=C(Nc2nc3ccccc3o2)NC2=C1C(=O)CCC2` (stereo not given), the “activity change, negative = inhibition” value rises from 4.17% to 22.6%.

Compared with `CCNC(=O)c1ccc(-c2ccc3ncnc(NCc4nccs4)c3c2)o1`, `Cc1csc(CNc2ncnc3ccc(-c4ccc5c(c4)OCO5)cc23)n1` is higher in “activity change, negative = inhibition” value: -10.5% for the first, 13.5% for the second.

Going from `CC1(C)CC(=O)C2=C(C1)NC(Nc1nc3ccccc3o1)=NC21CCCCC1` to `CC(C)N1CCc2c(sc(NC(=O)C3CCCC3)c2-c2nc3ccccc3s2)C1`, the “activity change, negative = inhibition” value falls from 14.1% to -2.52%.

Compared with `CC(=O)CC(=O)Nc1ccc(Cl)c(C(F)(F)F)c1`, `O=C(Cc1nnc(CNC(=O)c2ccccc2)o1)Nc1cc(C(F)(F)F)ccc1Cl` is higher in “activity change, negative = inhibition” value: -0.0521% for the first, 17% for the second.

First: CCCCNC(=O)c1ccc2c(c1)ncn2-c1cccc(C)c1
Second: Cc1ccc(OCCn2c(CCNC(=O)N3CCCCC3)nc3ccccc32)cc1
The “activity change, negative = inhibition” value of the first is higher: -4.94% for the first, -8.66% for the second.

Compared with `Cn1nnnc1Sc1ncnc2scc(-c3cccc(S(C)(=O)=O)c3)c12`, `COc1cccc(CNc2ccc(S(=O)(=O)Nc3cc(C)on3)cc2)c1O` is lower in “activity change, negative = inhibition” value: 0.873% for the first, -10.7% for the second.

Going from `COc1cc(F)c(F)c(Nc2ccc(I)cc2F)c1NS(=O)(=O)C1(CC(O)CO)CC1` (stereo not given) to `O=S(=O)(NCCCNS(=O)(=O)c1c(F)cccc1F)c1ccc2c(c1)OCCO2`, the “activity change, negative = inhibition” value rises from -12.2% to 0.429%.

Compared with `Cc1cn([C@H]2C[C@H](N[S+](=O)([O-])Cc3cccc([N+](=O)[O-])c3)[C@@H](CO)O2)c(=O)[nH]c1=O`, `CCOc1ccc(C(=O)Nc2ccc(-c3nc4ccccc4[nH]3)cc2)cc1[N+](=O)[O-]` is higher in “activity change, negative = inhibition” value: -24.8% for the first, 7.27% for the second.

Going from `O=C(NCc1ccc(Cl)c(Cl)c1)Nc1nnc(-c2ccncc2)s1` to `O=C(Nc1ccc2c(c1)OCCO2)Nc1nnc(-c2ccncc2)s1`, the “activity change, negative = inhibition” value falls from 6.66% to 0.914%.

Compared with `N#Cc1ccccc1S(=O)(=O)N1CCN(S(=O)(=O)c2ccc3c(c2)OCCO3)CC1`, `Cc1ccc(S(=O)(=O)NCC(=O)Nc2nc(-c3ccccc3)cs2)cc1` is higher in “activity change, negative = inhibition” value: 8.15% for the first, 10% for the second.

Compared with `Cc1nc(C(C)N(C)c2ncnc3ccc(-c4ccc5c(c4)OCO5)cc23)cs1` (stereo not given), `Cn1ccc2cc(-c3ccc4ncnc(NCc5cccnc5)c4c3)ccc21` is higher in “activity change, negative = inhibition” value: -9.76% for the first, -1.77% for the second.

Going from `CCCn1c(-c2ccc(F)cc2)nc2c(NCCN(C)C)nc(C)nc21` to `COCCNc1nc(C)nc2c1nc(-c1ccccc1)n2C1CCN(Cc2ccccc2)C1` (stereo not given), the “activity change, negative = inhibition” value falls from 6.23% to -1.77%.

Going from `O=C(Nc1nc(-c2ccccc2)cs1)c1ccccc1` to `O=C(Nc1ccc2ccccc2c1)Nc1nnc(-c2ccc(Cl)cc2)s1`, the “activity change, negative = inhibition” value falls from -3.86% to -8.01%.

Compared with `Cc1cc(C)nc(NC(=S)N2CCN(c3ccc(NS(C)(=O)=O)nn3)CC2)c1`, `COc1cccc(NC(=S)N2CCN(c3cc(C(F)(F)F)cc(C(F)(F)F)c3)CC2)n1` is higher in “activity change, negative = inhibition” value: 1.71% for the first, 38.1% for the second.

Compared with `COc1cccc(C2c3c(ncn(-c4ccc(-c5ccccc5)cc4)c3=N)Oc3ccc4ccccc4c32)c1` (stereo not given), `FC(F)(F)c1ccc(-c2nc(NCc3ccc(-c4cccnc4)cc3)c3ccccc3n2)cc1` is lower in “activity change, negative = inhibition” value: 1.11% for the first, -24.7% for the second.

Compared with `C=C1C(=O)O[C@@H]2[C@H]1CC[C@H](C)[C@]1(CCC(=O)O1)C2(C)O` (stereo not given in full), `CCNC(=O)C1CCC(C(=O)Nc2ccc([S+](=O)([O-])Nc3nccs3)cc2)CC1` (stereo not given) is higher in “activity change, negative = inhibition” value: -10.7% for the first, 2.11% for the second.

Compared with `Oc1ccc(-c2ccccc2F)c2cccnc12`, `OCC#CCSc1nnc(-c2cccc3ccccc23)o1` is higher in “activity change, negative = inhibition” value: -3.51% for the first, -0.221% for the second.

Going from `O=C(NNc1nc2cc(F)ccc2n2cccc12)c1cnccn1` to `Brc1sc2c(c1-c1nc3ccccc3s1)CCNC2`, the “activity change, negative = inhibition” value rises from 3.58% to 24.7%.
